NTMT1 inh = Primary qHTS for Inhibitors of N-terminal methyltransferase 1 (NTMT1): MTaseGlo Assay. N-terminal Xaa-Pro-Lys N-methyltransferase 1 (Homo sapiens), Q9BV86. NTMT1 MTase-Glo SAH luminescence, purified enzyme. Potency, µM (highest dose often 114 µM), inactives show at the highest dose activity change, negative = inhibition, actives largely listed as inhibitors. 59,000 tested, 2.5% active;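 note: potency is the fitted concentration of half-maximal effect; plate controls were DMSO vehicle for no effect and no enzyme for full effect; nearly all actives have a fitted effect of over 65% in size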
B2AR arrestin ag = qHTS assay of beta-arrestin-biased ligands of beta2-adrenergic receptor: NCGC Sytravon Library Screen | Beta-2 adrenergic receptor (Homo sapiens), P07550 | HTLA Tango cells, beta-arrestin recruitment, luciferase luminescence, 18 h | Potency, µM (series often up to 46.1 µM), hits mostly activators | 44,000 tested, under 10 active;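 note: potency is the fitted concentration of half-maximal effect; 0% = DMSO and full agonism = EC100 isoproterenol or metaproterenol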
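Tango cell line, 1% FBS DMEM; cpd titration up to 46 microM; 18 hr, 37 degrees C, 5% CO2. Luciferin/ATP substrate mix added, 15 min RT, luminescence. %Activity, CRC fitting, curve-class categorization.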
PTAP-TSG101 blk = qHTS Validation Assay for Inhibitors of HIV-1 Budding by Blocking the Interaction of PTAP/TSG101: Sytravon Library Screen. AID 1347069, 2019. Tumor susceptibility gene 101 protein (Homo sapiens), Q99816. Potency, µM (titrated, usually from 115 µM), most hits filed as inhibitors. Fluorescence polarization, FITC-PTAP peptide/Tsg101, 20 min. 44,000 tested, under 10 active; note: potency is the fitted concentration of half-maximal effect; 0% is about no effect
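The Tsg101 binding domain, at 10 uM final, is mixed with compound and a FITC peptide bearing the PTAP motif (50 nM final). After 20 min at r.t., polarization is measured; actives defined by CRC class, efficacy cut-off 60% inhibition.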
FH mod = Identification of activators of human fumarate hydratase by quantitative high-throughput screening. AID 1347055, 2019. Potency, µM (titrated, usually from 79.9 µM), inactives show top-dose activity change, negative = inhibition, hits mostly inhibitors. 54,000 tested, 0.22% active. FH coupled MDH/diaphorase resazurin fluorescence, 15 min. Fumarate hydratase, mitochondrial (Homo sapiens), P07954; note: potency is the fitted concentration of half-maximal effect; % is set by controls: 0 for no effect and ±100 for the full control effect; the screen sought activators but most active calls are inhibition curves; nearly all actives have a fitted effect of over 45% in size
GALC G270D act = A Novel Cell-Based Assay to Identify Small Molecules for B -Galactocerebrosidase; 145M-Twi-hGALC-G270D cells (Twitcher mouse brain line with human GALC G270D), HMU-beta-Gal fluorescence, 48 h; Potency, µM (top dose mostly 57.5 µM), most hits filed as activators; 45,000 tested, 0.1% active; P54803; AID 1159614, 2016; note: potency is the fitted concentration of half-maximal effect; 0% is about no effect; nearly all actives have a fitted effect of over 65% in size
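Mutant human GALC (G270D), stably expressed in a Twitcher mouse brain cell line lacking endogenous GALC, is measured in live-treated cells via 6-hexadecanoylamino-4-methylumbelliferyl-β-galactoside hydrolysis (0.1 mM final, pH 5.2) with fluorescent detection.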
GALK inh = qHTS Assay for Inhibitors of Human Galactokinase (GALK): NCGC Sytravon Library Screen | recombinant GALK, Kinase-Glo ATP luminescence, 1 h | P51570 | 44,000 tested, under 10 active | AID 1347072, 2019 | Potency, µM (titrated, usually from 57.5 µM), inactives show at the top dose activity, negative = inhibition, hits mostly inhibitors;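 note: plate controls were full GALK reaction for no effect and reaction lacking GALK for full effect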
Target sequence (P51570 whole entry, looked up): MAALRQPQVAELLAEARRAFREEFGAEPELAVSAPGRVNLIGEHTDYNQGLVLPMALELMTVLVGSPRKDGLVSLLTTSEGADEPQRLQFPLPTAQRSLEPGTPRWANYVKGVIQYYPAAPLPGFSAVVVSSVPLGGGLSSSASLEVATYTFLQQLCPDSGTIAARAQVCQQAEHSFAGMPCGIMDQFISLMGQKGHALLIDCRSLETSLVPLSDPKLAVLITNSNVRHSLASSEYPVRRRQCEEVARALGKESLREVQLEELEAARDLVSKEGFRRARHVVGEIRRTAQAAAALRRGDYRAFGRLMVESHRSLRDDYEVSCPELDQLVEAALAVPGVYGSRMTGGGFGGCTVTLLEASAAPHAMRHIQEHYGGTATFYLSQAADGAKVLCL
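Compounds were pinned into ATP buffer, then GALK-galactose mix was added (final 5 nM enzyme, 35 uM ATP, 100 uM galactose, pH 8.0). After 1 h at room temperature, Kinase-Glo Plus was added and luminescence read.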
DYRK1A inh = Assay for Inhibitors of Dual-Specificity Tyrosine-(Y)-Phosphorylation Regulated Kinase 1A (Kinase-Glo assay); shares compounds with NTMT1 inh; recombinant DYRK1A, Kinase-Glo ATP depletion luminescence; Potency, µM (titrated, usually from 76.9 µM), inactives show at the highest dose activity change, negative = inhibition, most hits filed as inhibitors; 100 tested, 80% active; AID 2705, 2010
USP2 K63 confirm = Confirmation Assay for Inhibitors of Ubiquitin-specific Protease USP2a Using CHOP2 as the Reporter: K633 | shares compounds with NTMT1 inh | USP2 cleavage of DiUb K63-3IQF, fluorescence kinetic | Potency, µM (highest dose often 57.5 µM), inactives show at the highest dose activity change, negative = inhibition, hits mostly inhibitors | 30 tested, 80% active | AID 652172, 2013
Casp6 inh = qHTS for Inhibitors of Ubiquitin-specific Protease USP2a Using CHOP2 as the Reporter: Caspase 6 Assay. AID 652277, 2013. activity change, negative = inhibition, % at 46.1 µM. shares compounds with NTMT1 inh. 30 tested, under 10 active. Caspase 6 enzyme, Caspase-Glo 6 luminescence
NNMT counter = Counterscreen qHTS for Inhibitors of N-terminal methyltransferase 1 (NTMT1): NNMT MTaseGlo assay; Potency, µM (top dose mostly 57.1 µM), for the others: at the top dose activity, negative = inhibition, actives largely listed as inhibitors; AID 1645878, 2021; shares compounds with NTMT1 inh; 120 tested, 10% active; NNMT MTase-Glo luminescence, SAH detection
Target sequence (P40261 whole entry, looked up): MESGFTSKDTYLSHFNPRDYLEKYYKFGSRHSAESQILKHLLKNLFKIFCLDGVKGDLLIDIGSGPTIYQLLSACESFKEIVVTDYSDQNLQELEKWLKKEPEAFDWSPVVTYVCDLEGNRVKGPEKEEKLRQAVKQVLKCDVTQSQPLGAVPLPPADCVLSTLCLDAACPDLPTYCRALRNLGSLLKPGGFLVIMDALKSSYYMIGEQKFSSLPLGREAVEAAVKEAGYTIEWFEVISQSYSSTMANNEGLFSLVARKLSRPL
Numbers without * were called inactive; i = inactive; ? = inconclusive; · = no result given; [ ] = another dose, or the depositor's remark. This is one part of a sample in which hits are shown more often than they occur. Calls come from the whole dose curve; as a rule, active = well fitted curve in the direction sought with a large enough effect; inconclusive = small, poorly fitted or top-dose-only effect, or another doubt; inactive = no such curve, though single readings can be large; an effect the other way counts as inactive or inconclusive.

SMILES | NTMT1 inh | B2AR arrestin ag | PTAP-TSG101 blk | FH mod | GALC G270D act | GALK inh | others
Cc1cc(C)c2c(N)c(C(=O)NCc3ccc(Cl)cc3)sc2n1 | -10%[57.5 µM] | · | · | -7% | · | · | NNMT counter=-8%
Cc1cccc(N2CCN(c3ccc(NC(=O)c4ccccc4)cc3C(=O)O)CC2C)c1 (stereo unspecified) | -5% | i | i | -4% | i | 1%
CN(C)c1cc(NC(=O)CNC(C)(C)C)c(O)c2c1C[C@@H]1C[C@H]3[C@H](N(C)C)C(=O)C(C(N)=O)=C(O)[C@@]3(O)C(=O)C1=C2O | 40µM* | · | · | -9%[53.3 µM] | i | ·
Fc1cc(Nc2nc(-c3ccncc3)nc3ccccc23)ccc1-c1cccc(C(F)(F)F)c1 | -19% | · | · | · | · | ·
COc1cc2c(cc1Cc1cccc(Cl)c1F)c(=O)c(C(=O)O)cn2[C@H](CO)C(C)C | 14% | · | · | 10%[53.3 µM] | · | ·
CN(C)C(N)=NC(=N)N | 14% | · | · | · | · | ·
O=C(Nc1ccc(S(=O)(=O)Nc2nccs2)cc1)c1ccc2ccccc2c1 | ? | · | · | · | · | · | USP2 K63 confirm=3.9µM*;Casp6 inh=-26
N#Cc1cccc(-c2ccc(NC(=O)c3cccs3)cn2)c1 | 5% | · | · | · | · | ·
Cc1ccc(S(=O)(=O)Nc2cnccc2C(=O)Nc2nc(-c3cccc(C)c3)cs2)cc1 | · | · | · | · | · | · | USP2 K63 confirm=1.9µM*;Casp6 inh=-14
C=C(C)Cn1c(SCC(=O)c2cccs2)nc2sc3c(c2c1=O)CCCC3 | -4%[57.5 µM] | · | · | -5% | · | ·
COc1c(C(C)C)c(O)c(O)c2c1C(OC)[C@H]1OC(=O)[C@@]23CCCC(C)(C)[C@H]13 (stereo partly specified) | 12%[29.8 µM] | · | · | 13µM* | · | · | NNMT counter=-10%[38.3 µM]
Cn1sc(=O)n(Cc2ccccc2)c1=O | 7.9µM* | · | · | 9% | · | · | NNMT counter=1.6µM*
Cc1cc2c(c(=O)[nH]1)OC(C(O)CC(C)C)O2 (stereo unspecified) | -16% | · | · | -1% | · | · | NNMT counter=2%
Cc1occc1-c1ccc2ncnc(NCc3ncc[nH]3)c2c1 | -12% | · | · | · | · | · | DYRK1A inh=2.3µM*
COc1ccc(S(=O)(=O)N[C@@H](CNc2nc(C)nc(N3CCC(c4ccc5c(n4)NCCC5)CC3)c2C)C(=O)O)cc1 | 9% | · | · | · | · | ·
COc1cc2c(C(=O)N3CCN(c4cccc(C(F)(F)F)c4)CC3)cn(CC(C)C)c(=O)c2cc1OC | 1% | i | i | -9% | i | 0%
Cc1ccc(S(=O)(=O)Nc2cc(C(F)(F)F)ccc2C(=O)Nc2nc(-c3ccccc3)cs2)cc1 | ? | · | · | · | · | · | USP2 K63 confirm=1.7µM*;Casp6 inh=-15
Cc1ccc(S(=O)(=O)Nc2ncccc2C(=O)Nc2nc(-c3ccccc3)cs2)cc1 | · | · | · | · | · | · | USP2 K63 confirm=3.4µM*;Casp6 inh=-4
CC1C2=CC(=O)OC2(O)CC2C1C(O)CC1C(C)(CO)CCCC21C (stereo unspecified) | 8%[29.8 µM] | · | · | 5%[53.3 µM] | · | ·
Cc1ccc(CNc2ncnc3ccc(-c4ccoc4C)cc23)o1 | ? | · | · | · | · | · | DYRK1A inh=4.6µM*
Fc1cnc(-c2ccccc2C(F)F)nc1NCc1ccc(-c2ccn[nH]2)cc1 | -3% | · | · | · | · | ·
COc1ccccc1OCC(=O)NC1CC(=O)N(c2ccc3c(c2)OCCO3)C1 (stereo unspecified) | 2% | i | i | 1% | i | -3%
O=S(=O)(Nc1ccccc1)c1ccc(NCc2cccc(Cl)c2O)cc1 | -3%[57.5 µM] | · | · | · | · | ·
CCOC(=O)c1ccoc1-c1ccc2ncnc(NCc3ncc[nH]3)c2c1 | 10% | · | · | · | · | · | DYRK1A inh=?
N#Cc1ccc2[nH]c(O)c(-c3ccc(CN4CCOCC4)cn3)c2c1 | 5%[57.5 µM] | · | · | -7% | · | ·
Nc1ccc(-c2nnc(NC(=O)Nc3ccc(Cl)c(Cl)c3)s2)cc1 | -5% | · | · | · | · | ·
FC1(F)Oc2ccc(-c3ccc4ncnc(NCc5cccs5)c4c3)cc2O1 | 6% | · | · | · | · | · | DYRK1A inh=?

Compound activity: PubChem BioAssay, National Center for Advancing Translational Sciences (NCATS)
